The assay relates to HL-60(TB) leukemia. Briefly: NCI-60 one-dose screen, 48 h (100 = growth as untreated, 0 = no growth, -100 = all killed). The note with it: 10 µM unless noted.

Structures are written as SMILES. The panel holds about 83,000 compounds, 20% with a hit somewhere; the sample as a whole holds those more often.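 Values shown are percent growth following 48 h exposure of cells in 96-well plates to a single concentration of compound; below 10 was considered active.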 Values without a mark were called inactive. The source made the active and inactive calls.

For `c1ccc(C2=Nc3ccccc3SC2)cc1`, the growth is 107%. For `CC(=O)O[C@H]1CC[C@@]2(C)C(=CC[C@@H]3[C@@H]2CC[C@]2(C)C(c4cccnc4)=CC[C@@H]32)C1`, the growth was 4.36% (active). For the compound `O=C(c1cnn2c1NC(c1ccc(F)cc1)C2)N1CCCCC1` (centres undefined), the growth is 99.7%. For the compound `CC(=O)C[n+]1ccc(C)cc1Sc1ccccc1C`, the growth is 109%. `ClC1c2ccccc2CCc2ccccc21`: the growth is 122%. With `COC(=O)c1ccc(NC(N)=NCCC(C)(C)c2ccc(C(F)(F)F)cc2)nc1`, the growth is -41.4% (active). As for `COc1cccc2c1C(=O)c1c(O)c3c(c(O)c1C2=O)C[C@@](O)(/C(C)=N/NC(=O)c1ccc(Cl)cc1)C[C@@H]3OC1CC(N)C(O)C(C)O1` (some centres undefined), the figure is -53.4% (active); as for `COc1ccc(CCN2CC=Cn3c2nc2ccccc2c3=O)cc1`, -8.02% (active). For `C[C@H]1[C@@H]2[C@H]3CC[C@@H]4[C@@]5(C)Cc6c([nH]c7ccccc67)C(C)(C)[C@@H]5CC[C@@]4(C)[C@]3(C)CC[C@]23CO[C@]1(C)[C@@H](C(=O)/C=C/c1ccccn1)C3`, the growth was 72.4%. `c1ccc2cc(C[n+]3ccn(CCCCCCCn4cc[n+](Cc5ccc6ccccc6c5)c4)c3)ccc2c1`: the growth is 32.9%. The figure for `COc1cc(-c2cc(-c3nc4ccc(Cl)cc4[nH]3)[nH]n2)cc(OC)c1OC` is 38.4%; for `C/C=C1/CN(CCCCC)CC[C@H]1C(=O)c1cc2ccccc2[nH]1` it is 90.6%. The figure for `C=C1CC[C@@H]2[C@@](C)(CCC[C@]2(C)C(=O)O)[C@@H]1CC[C@H](CO)CCO` is 93.7%; for `O=C(Nc1ccc(-n2cc(-c3ccncc3)c(-c3ccc(Cl)c(O)c3)n2)cc1)N1CCOCC1` it is 108%; for `C#CCn1cc(C=C2C(=O)NC(=O)NC2=O)c2cc(Cl)ccc21` it is 59.9%. As for `Oc1ccc(O)c(-c2ccccc2)c1`, the figure is 35.4%. In the case of `CCCCC1(O)CCCCC1`, the growth is 99.1%. With `Nc1n[nH]c2cccc(C#Cc3cccc(C(=O)Nc4ccc(Cl)c(C(F)(F)F)c4)c3)c12`, the growth is 21%. As to `Brc1ccccc1Cn1c(-c2cncs2)nc2ccccc21`, the growth is 79.1%. For the compound `CCCCCCCCCc1cc[n+](CC(=O)c2ccc([N+](=O)[O-])cc2)cc1`, the growth was -40.4% (active). For the compound `CC(C)OP(=O)(OC(C)C)c1ncc(-c2ccc(C(F)(F)F)cc2)c(NC2CCCCCC2)n1`, the growth is -43.9% [33.3 µM] (active). Take `CSc1nn2c(-c3ccc4ccccc4c3)ccnc2c1C#N`: the growth is 14.1%. `Cc1ccc(-c2nn(Cc3cn(-c4cc(C)nc5ccccc45)nn3)c3ncnc(N)c23)cc1`: the growth is 83.1%. As for `Cn1cc(-c2nc(-c3c[nH]c4ncc(F)cc34)cs2)c2cccnc21`, the growth was 103%. As for `S=c1ccnc[nH]1`, the growth was 59.3%. The figure for `COc1cc(-c2nn(-c3ccc(NC(=O)Nc4cc(C(F)(F)F)cc(C(F)(F)F)c4)cc3)cc2-c2ccncc2)ccc1Cl` is 4.78% (active); for `COc1ccc(C2SCC(=O)N2NC(=O)c2ccc(NC(=O)c3ccccn3)cc2)cc1OC` (centres undefined) it is 110%; for `O=C(N/N=C/c1ccncc1)c1ccc(C(F)(F)F)nc1Nc1cccc(C(F)(F)F)c1` it is -16.7% (active). For `COc1ccc2c(c1)O/C(=C\c1ncc([N+](=O)[O-])n1C)C2=O`, the growth was -3.86% (active).

As for `Cc1cc(O)ccc1O`, the growth is -14.1% (active). Regarding `CCN(CC)CCNc1c(C)cc(CO)c(Cl)c1C`, the growth is 107%. Turning to `CN(CC(=O)N(Cc1ccc(C2CCCCC2)cc1)c1ccc(C(=O)O)cc1)S(=O)(=O)c1c(F)c(F)c(F)c(F)c1F`, the growth is -28.6% (active). The figure for `FC(F)(F)c1cc(NC2=NCCN=C(Nc3cc(C(F)(F)F)cc(C(F)(F)F)c3)SS2)cc(C(F)(F)F)c1` is 52.9%; for `Nc1ccc2c3c(cccc13)-c1ccccc1-2` it is 4.53% (active); for `COc1ccc(F)cc1/C=C/C(=O)/C=C(/C=C/c1cc(F)ccc1OC)OB(F)F` it is -8.82% (active). `N#Cc1c(-c2ccccn2)[nH]c(=S)[nH]c1=O`: the growth is 94.9%.

Turning to `Cn1c(O)c(N=NC(=O)c2cc(-c3ccccc3)on2)c2ccccc21`, the growth was 80.8%. `COc1cccc(-c2cc(-c3cc4ccccc4oc3=O)nc(N)n2)c1`: the growth was 101%. For the compound `CN1CCN(Cc2ccc(NC(=O)c3cncc(C#Cc4cnc(N)c5ccc(F)cc45)c3)cc2C(F)(F)F)CC1`, the growth was -27% (active).

The record behind these values is PubChem BioAssay (NCI).
